This is an account of results in PubChem BioAssay.

A number with no mark means an inactive call. How the calls were made is not given here. Starred links: 1 amine or outer side, 2 acyl side, 3 side chain; linkers in the order of their positions; H or OH if unused. Positions of bridges follow the written chain, without caps; N, C: chain ends. Non-standard residues stand in square brackets, D forms with d. Residues, ends and D or L forms follow the SMILES beside them. ξ: configuration not given here. *: point of attachment. ΔAla(E,3-NHCONH2) = NC(=O)N/C=C(/N)C(=O)O; X1 = NC1=NCCC(C(N[*:1])C(=O)[*:2])N1; ξβ3hOrn = NCCCC(N)CC(=O)*; Orn = NCCC[CH](N)C(=O)O; Dap = NC[CH](N)C(=O)O

In this experiment the test system is Aerobactin synthetase IucA (Klebsiella pneumoniae hvKP1). The experiment is described as follows: IucA enzyme inhibition, primary screen, biochemical, Spectrum library (AID 1346200).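 Further: 100% = wells without compound and 0% = wells lacking enzyme.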 As to conditions: malachite green pyrophosphate, A620, at 8 µM, stronger effect = lower value.
With `C[N+]1(C)C[C@H](O)[C@H](C(=O)[O-])C1`, the activity remaining was 94.3%.

As to `CN(C)CCCO[C@H]1[C@@H](C(O)CO)OC2OC(C)(C)O[C@@H]21` (stereo not given in full), the activity remaining is 95%.

In the case of `CC(=O)O[C@@H]1C[C@@]2(C)C(CC[C@@H]2C(C)=O)C2CCC3=CC(=O)CC[C@]3(C)C21` (stereo not given in full), the activity remaining is 88.2%.

In the case of `COc1ccc(C(Cl)=C(c2ccc(OC)cc2)c2ccc(OC)cc2)cc1`, the activity remaining is 117%.

For `NCCCC(N)CC(=O)NCC1NC(=O)C(CO)NC(=O)C(N)CNC(=O)C(C2CCN=C(N)N2)NC(=O)/C(=C\NC(N)=O)NC1=O` (stereo not drawn) (H-[Dap]S[Dap](ξβ3hOrn)[ΔAla(E,3-NHCONH2)][X1]; lactam 1-C; configuration not given here), the activity remaining is 101%.

As to `Cc1ccc(C(=O)c2ccc(CC(=O)O)n2C)cc1`, the activity remaining is 120%.

Turning to `COCCCOc1cc(C[C@@H](C[C@H](N)[C@@H](O)C[C@H](C(=O)NCC(C)(C)C(N)=O)C(C)C)C(C)C)ccc1OC`, the activity remaining is 107%.

As to `C=C1C(C2(C)C=CC(=O)C(C)(C)C2CC(=O)OC)CC[C@@]2(C)[C@H](c3ccoc3)OC(=O)C3OC132` (stereo not given in full), the activity remaining was 105%.

Turning to `O=C1OC(c2ccc(O)cc2)(c2ccc(O)cc2)c2ccccc21`, the activity remaining was 115%.

`CC(=O)Oc1c(-c2ccccc2)oc2c(CC=C(C)C)c3c(c(OC(C)=O)c2c1=O)C=CC(C)(C)O3`: the activity remaining is 98.4%.

Consider `Oc1c(Cl)cc(Cl)c(Cl)c1Cc1c(O)c(Cl)cc(Cl)c1Cl`, for which the activity remaining was 118%.

With `CCC(C)(C)C(=O)O[C@H]1C[C@@H](C)C=C2C=C[C@H](C)[C@H](CC[C@@H]3C[C@@H](O)CC(=O)O3)[C@H]21`, the activity remaining was 106%.

For `CC1O[C@@H](Oc2c(-c3ccc(O)c(O)c3)oc3cc(O)cc(O)c3c2=O)[C@H](O)[C@H](O)[C@H]1O` (stereo not given in full), the activity remaining was 111%.

Turning to `CCOC(=O)NNc1nncc2ccccc12`, the activity remaining is 118%.

As for `CCOc1ccc(C(=O)c2ccc(OC)c(O)c2O)cc1`, the activity remaining is 109%.

Consider `CC(C)CC1NC(=O)C(CCCN)NC(=O)C(C(C)C)NC(=O)C2CCCN2C(=O)C(Cc2ccccc2)NC(=O)C(CC(C)C)NC(=O)C(CCCN)NC(=O)C(C(C)C)NC(=O)C2CCCN2C(=O)C(Cc2ccccc2)NC1=O` (stereo not given) (cyclo(FPV[Orn]LFPV[Orn]L); configuration not given here), for which the activity remaining is 122%.

Turning to `O=C(O)c1nc2cc(Cl)c(Cl)cc2[nH]c1=O`, the activity remaining is 92.7%.

For `CC[C@H]1OC(=O)[C@H](C)[C@@H](O[C@H]2C[C@@](C)(OC)[C@@H](O)[C@H](C)O2)[C@H](C)[C@@H](O[C@@H]2O[C@H](C)C[C@H](N(C)C)[C@H]2O)[C@](C)(OC)C[C@@H](C)C(=O)[C@H](C)[C@@H](O)[C@]1(C)O`, the activity remaining is 119%.

On to `COc1cc(O)c(C(=O)/C=C/c2ccccc2)c(OC)c1`, for which the activity remaining is 119%.

As to `CC(=O)OCC(=O)[C@@]1(O)CCC2C3CCC4=CC(=O)CC[C@]4(C)C3[C@@H](O)C[C@@]21C` (stereo not given in full), the activity remaining was 85.9%.

For `COc1ccc(-c2cc(=O)c3c(O)c(OC)c(OC)c(OC)c3o2)cc1OC`, the activity remaining was 80.1%.

Turning to `CC(C)Oc1ccc2c(=O)cc(-c3ccccc3)oc2c1`, the activity remaining is 114%.

As for `O=C(O)c1ccccc1O`, the activity remaining was 121%.

For `O=C1CC(c2ccccc2)Oc2ccccc21` (stereo not given), the activity remaining was 125%.

`COc1ccc(OC)c(C(O)CNC(=O)CN)c1` (stereo not given): the activity remaining is 99.4%.

For the molecule `C=CCSCC=C`, the activity remaining was 109%.

For `O=C1CC(c2ccc(O)cc2)Oc2ccccc21` (stereo not given), the activity remaining is 92%.

Take `C/C=C(/C)C(=O)O[C@@H]1[C@H](OC(C)=O)[C@@]2(CO)C(CC1(C)C)C1=CCC3[C@@]4(C)CC[C@H](O[C@@H]5O[C@H](C(=O)O)[C@@H](O[C@@H]6O[C@H](CO)[C@@H](O)[C@H](O)[C@H]6O)[C@H](O)[C@H]5O[C@@H]5O[C@H](CO)[C@@H](O)[C@H](O)[C@H]5O)[C@](C)(CO)C4CC[C@@]3(C)[C@]1(C)C[C@H]2O` (stereo not given in full): the activity remaining is 119%.

Turning to `COc1cc(C(=O)NCCCCCC(=O)O)cc(OC)c1OC`, the activity remaining was 120%.

`CC(=O)O[C@]1(C)CC[C@@]23CC1C(C)(C)[C@@H]2CC[C@H]3C`: the activity remaining is 102%.

With `CC(C)(C)NC[C@H](O)c1ccc(O)c(CO)c1`, the activity remaining was 112%.

`COc1cccc2c1C(=O)c1c(O)c3c(c(O)c1C2=O)C[C@@](O)(C(C)=O)C[C@@H]3O[C@H]1C[C@H](N)[C@H](O)[C@H](C)O1`: the activity remaining is 75.3%.

With `Nc1ccc(C(=O)NCC(=O)O)cc1`, the activity remaining was 111%.

In the case of `COc1ccc(CN(CCN(C)C)c2ncccn2)cc1`, the activity remaining is 120%.

`COc1ccc2cc1Oc1ccc(cc1)C[C@H]1c3cc(c(OC)cc3CCN1C)Oc1c(OC)c(OC)cc3c1[C@H](C2)N(C)CC3`: the activity remaining is 108%.

Turning to `NNC(=O)c1ccncc1`, the activity remaining is 106%.

With `NCc1ccc(S(N)(=O)=O)cc1`, the activity remaining is 114%.

`CC(C)=CCOc1cc2oc(=O)ccc2cc1O`: the activity remaining is 109%.

Regarding `COc1cc2nc(N(C)CCCNC(=O)C3CCCO3)nc(N)c2cc1OC` (stereo not given), the activity remaining is 120%.

Take `CCCCOc1ccc(OCCCN2CCOCC2)cc1`: the activity remaining is 104%.
